Screening data (PubChem BioAssay)
This excerpt belongs to a sample that is enriched for hits.
Pf Dd2 inh = blocks in vitro growth of P. falciparum Dd2; P. falciparum Dd2 growth, SYBR Green, 72 h; actives 4.3% (n = 120,000); Potency, µM (titrated, usually from 28.9 µM), inactives show at the highest dose activity, negative = inhibition, most hits filed as inhibitors; active = well fitted inhibition curve with a large enough effect;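 note: plate controls were DMSO vehicle for no effect and reference drug for full effect; nearly all actives have a fitted effect of over 65% in size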
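Infected erythrocytes (Dd2, 0.3% parasitemia, 2.5% hematocrit final) are added to compound in RPMI-1640/Albumax II medium, grown 72 h at 37C in low oxygen, then lysed with saponin/Triton-X containing SYBR Green and read by fluorescence.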
Numbers without * were called inactive; i = inactive; ! = not active in a repeat; [ ] = another dose, or the depositor's remark. Potency is the fitted concentration of half-maximal effect.

SMILES	Pf Dd2 inh
COC1CCN(c2ccc(-c3nc(COc4ccccc4)no3)cn2)CC1	i
Brc1ccc(-c2ccc(CNCCSc3nnnn3-c3ccccc3)o2)cc1	-15%
CCC(=O)N1CC(N(CC)C2CCOCC2)C1	14%
CCc1cccc(CC)c1NC(=O)CN1C(=O)C(=O)c2ccccc21	-18%
CC(C)CCNC(=O)c1nn(C)c2c1CSc1ccccc1-2	-20%
COCCOCc1nc(C2CCCN2C(=O)Cc2cccc(F)c2)no1 (stereo not drawn)	-6%
CCN(CC)C(=O)C(NC(=O)c1ccc(C)cc1)C1CCN(C(=O)c2cccc(OC)c2)CC1 (stereo not drawn)	4.5µM*
C=CCN1CCN(C(=O)CCC[C@@H]2[C@H]3CCCN4CCC[C@@H](CN2C(=O)c2ccccc2)[C@@H]34)CC1	10µM*
COc1ccc(CNC(=O)C2CCN(c3nc4ccccc4[nH]3)CC2)c(OC)c1	7%
CCOC(=O)c1ccc(NC(=O)c2csc3c2CCCC3)cc1	-22%
COc1ccc(S(=O)(=O)NCCc2csc3nc(-c4cccc(C)c4)nn23)cc1F	1%
Cc1noc(C)c1CC(=O)N1CCCN(C)c2ccccc21	-2%
CC(=O)N1CCC(N[C@@H]2C[C@H](COc3cccc(C)n3)[C@@H](O)[C@H]2O)CC1	20%
CN1CCC(Nc2nccc3c(=O)cc(N(C)c4ccccc4)oc23)CC1	-26%[44.1 µM]
Cc1ccc(CN2C(=O)c3ccccc3Sc3ccc(C(=O)OCc4ccco4)cc32)cc1	-16%
Oc1ccccc1CN1CCOC[C@H]1c1ncc(-c2ccc(F)cc2F)[nH]1	3.2µM*
O=C(CSc1ncc(-c2ccccc2)[nH]1)Nc1ccc(Cl)cc1	16%
COc1ccc(C)cc1NC(=O)Cn1c(C)cc2nc3n(c(=O)c21)CCCC3	-27%
CCc1nc2c(c(-c3ccc(OC)cc3)n1)CCN(C(=O)c1ccccc1)CC2	-22%
CCN1C(=O)CCN(Cc2cccnc2)CC12CCOCC2	-1%
Cc1ccc(S(=O)(=O)CCC(=O)N2CCN(c3nc4c(C)c(C)ccc4s3)CC2)cc1	42%
Cn1c(CN2CCCCC2)nc2cc(NC(=O)c3cccc(Br)c3)ccc21	-9%
Cc1ccc(-c2nc3ccccn3c2Nc2ccc3c(c2)OCCO3)s1	i
Cc1ccc(Cl)cc1N1CCN(c2nc3ccc(C(=O)c4ccccc4)cc3n3cnnc23)CC1	-4%
NC(=O)Cn1ccc2cc(OCC3CCN(C(=O)CC4CC4)CC3)cnc21	-20%[44.1 µM]
SMILES	Pf Dd2 inh
CCOc1ccccc1NC(=O)N1C[C@H](Oc2ccccc2)C[C@@H]1C(=O)N1CCOCC1	-5%
O=C1NCc2ccccc2CC12CCCN(Cc1c(F)cccc1Cl)C2 (stereo not drawn)	-20%
CCN1CCN(Cc2c(O)ccc3c(C)c(-c4ccc(OC)cc4)c(=O)oc23)CC1	5µM*
CCOc1ccc(CC(=O)NCCc2sc3nc(-c4ccc(OC)cc4)nn3c2C)cc1	-28%
CCOc1ccc(NC(=O)NCCCN2CCN(c3ccc(F)cc3)CC2)cc1	i
CN1CCC(OC2CCN(S(=O)(=O)c3ccccc3)CC2)CC1	i
COc1ccc(CN2C(=O)[C@@H]3C[C@@H](CN3Cc3ccccc3)Oc3ccccc32)cc1	-51%[44.1 µM]
COc1cc(NC(=O)c2cc(C)nc3c2c(C)nn3-c2ccccc2Cl)cc(OC)c1	-28%
COc1ccc(-c2noc(CC3CCN(C(=O)c4ccc5c(c4)OCO5)CC3)n2)cc1	11µM*
O=C(CSc1nnc(CNC(=O)c2ccccc2F)n1-c1ccccc1)Nc1ccccc1F	-8%
CCOC(=O)c1c(S(=O)(=O)N2CCC(C(=O)N3CCN(c4ccccc4F)CC3)CC2)c(C)n(C)c1C	i
COc1ccc(-c2cc(-c3cccc(O)c3)cn3cncc23)cc1	1.3µM*
Clc1cccc(-c2cnc([C@@H]3COCCN3C3CCCCC3)[nH]2)c1	11µM*
Cc1ccc(N2CC(NC(=O)c3ccc(S(=O)(=O)N4CCCC4)cc3)CC2=O)cc1 (stereo not drawn)	i
Cc1ccc(CN2CC[C@H](c3nnc(-c4ccccc4)o3)C2)cc1	10µM*
COc1ccc(-c2[nH]ncc2C(=O)NCc2cccc(OC)c2)cc1	22%
Cc1cn2nc(C(=O)NCc3ccc(F)cc3F)cc2c(=O)[nH]1	3.2µM*
Cc1ccc(S(=O)(=O)N2CCCC(Cn3c(C)nc4cccnc43)C2)cc1F (stereo not drawn)	i
Cc1ccc([C@H]2CN(C(=O)Cn3nc(C)c4ccccc4c3=O)C[C@@H]2N)o1	-13%
CC1=C[C@@H](CNC2CCOCC2)[C@H](C(C)C)C[C@H]1Cc1nc2ccccc2n1C	5µM*
CCN(CC)CCCNC(=O)Cn1c(-c2cccs2)cc2cc(Cl)ccc21	11µM*
Cc1csc(NC(=O)c2nc3c(o2)CCN(Cc2ccc(C#N)cc2)CC3)n1	i
Cc1ccc(NC(=O)CCC(=O)N2CCOc3ccccc32)c(Cl)c1	47%
